The panel holds about 83,000 compounds, 20% with a hit somewhere; the sample as a whole holds those more often.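 Step 1: grow cells in 96-well plates. Step 2: add test compound at a single concentration. Step 3: incubate 48 h. Step 4: record percent growth.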 A number with no mark means an inactive call. The source made the active and inactive calls. How the source made its calls: active means growth percent below 10; inactive means the rest.
How the values were obtained:
Assay in all cases: NCI-60 one-dose screen, 48 h (100 = growth as untreated, 0 = no growth, -100 = all killed)
Conditions in all cases: 10 µM
[1] = test system: HCT-15 colon
[2] = test system: HT29 colon
[3] = test system: SNB-75 CNS
[4] = test system: SNB-19 CNS
[5] = test system: U251 CNS
[6] = test system: PC-3 prostate
[7] = test system: SK-MEL-5 melanoma
[8] = test system: UACC-62 melanoma
[9] = test system: LOX IMVI melanoma
[10] = test system: SK-MEL-28 melanoma
[11] = test system: SK-MEL-2 melanoma
[12] = test system: EKVX NSCLC
[13] = test system: UO-31 renal
[14] = test system: TK-10 renal
[15] = test system: ACHN renal
[16] = test system: CAKI-1 renal
[17] = test system: A498 renal
[18] = test system: CCRF-CEM leukemia
[19] = test system: MOLT-4 leukemia

Structure (SMILES)	growth [1]	growth [2]	growth [3]	growth [4]	growth [5]	growth [6]	growth [7]	growth [8]	growth [9]	growth [10]	growth [11]	growth [12]	growth [13]	growth [14]	growth [15]	growth [16] [%]	growth [17]	growth [18]	growth [19]
COc1ccc(-c2nnc(SCC(=O)c3ccccc3)o2)cc1	96.3%	90.8%	92.5%	96.9%	98.1%	97.1%	92.8%	88.3%	92.8%	106%	95.6%	97.9%	99.4%	89.1%	97.5%	94.7	85.1%	59.5%	95.2%
COc1cc(C2=Nc3c/c(=C\c4c(O)[nH]c5ccc(Cl)cc45)ccc3=N2)cc(OC)c1OC	24.8%	-73.3% (active)	50.1%	-30.9% (active)	-90.6% (active)	21.7%	-92.2% (active)	31.8%	2.31% (active)	-35.7% (active)	31.1%	77.7%	35.5%	35%	73.2%	50.4	93.4%	8.61% (active)	10.3%
CNC(=O)c1cc(Oc2ccc(NC(=O)Nc3ccc(Cl)c(C(C)(C)C)c3)c(F)c2)ccn1	38.9%	25.9%	104%	60%	52%	37.7%	-23.2% (active)	16%	16.6%	34.8%	44.2%	29.9%	41.6%	54.8%	31.5%	54.4	53.4%	40.6%	36.6%
COc1ccc(-c2nnc(SC/C(=N\O)c3ccccc3)o2)cc1	97.5%	95%	106%	99.7%	103%	86.8%	97.1%	81%	95.1%	94.3%	102%	95.8%	97.1%	107%	101%	95.1	80.8%		80.4%
S=c1c2ncccc2c(-c2ccccn2)nn1Cc1ccccn1	98.9%	93.7%	77.1%	103%	95%	73.8%	105%	104%	94.8%	117%	92.1%	99.3%	82.2%	99.5%	104%	92.1	134%	84.2%	93.3%
N#CN1CC[C@H](C(=O)Nc2ncc(-c3ccncc3)s2)C1	2.59% (active)	-39.9% (active)	-37.5% (active)	9.6% (active)	1.7% (active)	5.04% (active)	-17.1% (active)	-26.9% (active)	2.09% (active)	5.92% (active)	-36.1% (active)	1.46% (active)	8.4% (active)	-24.9% (active)	6.59% (active)	10	-49.4% (active)	7.15% (active)	-20.4% (active)
CC(=O)c1ccc(NCn2nc(-c3ccc(Cl)cc3)oc2=S)cc1	99.3%	98.3%	107%	95.8%	96.1%	89.9%	104%	93.3%	90.3%	95.5%	99.3%	103%	95.8%	95.9%	96.1%	97	106%	103%	81.8%
CCN(CC)CCOC(=O)c1ccc(N=Nc2ccc(O)c(OC)c2)cc1	103%	90.7%	89.3%	104%	87.1%	95.4%	92%	99.8%	92.2%	107%	87.8%	99.2%	87.8%	87.2%	105%	97.4	80.8%	99.5%	93.8%
